Source: PubChem BioAssay AID2551 (National Center for Advancing Translational Sciences (NCATS), 2010)
“And” between values parts separate entries of the source, which are not always exact repeats. Identical values can stand only once. Screen size: about 310,000 compounds; about 17,000 (5.5%) were called active. About 11% were inconclusive and are not listed. The call rests on the fitted dose curve; in most records, active means well fitted inhibition curve with a large enough effect; inconclusive means small, poorly fitted or top-dose-only effect, or effect the other way; inactive means no such curve, though single readings can be large or run the other way. The list comes from a sample in which actives are over-represented; it also holds similar structures and randomly drawn compounds. A call without a number means that no potency is given here. A structure can be active in one record and inactive in another.

Molecular target: Nuclear receptor ROR-gamma (Mus musculus) (UniProt P51450)
Sequence (P51450 whole entry, looked up): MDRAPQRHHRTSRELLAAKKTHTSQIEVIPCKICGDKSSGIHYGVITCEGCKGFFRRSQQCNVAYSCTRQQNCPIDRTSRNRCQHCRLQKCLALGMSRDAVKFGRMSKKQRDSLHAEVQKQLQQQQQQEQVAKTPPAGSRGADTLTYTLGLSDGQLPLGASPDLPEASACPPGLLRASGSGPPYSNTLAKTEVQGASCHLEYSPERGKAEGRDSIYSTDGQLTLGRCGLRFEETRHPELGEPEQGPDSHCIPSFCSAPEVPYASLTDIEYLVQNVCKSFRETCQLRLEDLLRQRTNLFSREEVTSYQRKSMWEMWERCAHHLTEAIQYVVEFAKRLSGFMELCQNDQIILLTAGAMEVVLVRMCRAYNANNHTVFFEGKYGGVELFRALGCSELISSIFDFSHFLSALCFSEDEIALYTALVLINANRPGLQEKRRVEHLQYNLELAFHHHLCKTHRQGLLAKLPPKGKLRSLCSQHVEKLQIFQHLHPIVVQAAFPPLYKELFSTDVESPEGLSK
Assay: qHTS for inhibitors of ROR gamma transcriptional activity; further: nearly all actives have a fitted effect of over 60% in size
Conditions: Drosophila S2 Gal4-RORgamma UAS-luciferase reporter, 20 h; series mostly up to 53.6 µM
From the text: NIH Molecular Libraries Probe Production Network [MLPCN] NIH Chemical Genomics Center [NCGC] MLPCN Grant: R03 DA026211-01 Assay Provider: Dan Littman, New York University Assay Overview: The retinoic acid-related orphan receptor (ROR) gamma is a transcription factor that has a central role in the differentiation of Th17 cells, a subset of T helper cells that secrete the inflammatory cytokines IL-17, IL-17F, and IL-22. Th17 cells have been implicated in graft versus host disease, autoimmune disease and asthma. ROR gamma is induced in naive T helper cells in the presence of TGF-beta combined with IL-6, IL-21, or IL-23, and thereafter directs the expression of the Th17 lineage cytokines. To study the mechanism of action of ROR gamma, an insect cell-based assay was screened. This Drosophila Schneider cell line was stably transfected with two vectors: a gene expressing a fusion of the Gal4 DNA binding domain and ROR gamma transactivation domain under the control of the metallothionine promoter and a Photinus luciferase reporter regulated by the Gal4 binding site enhancer, UAS. […] Small molecule inhibitors of ROR gamma activity are detected by a decrease in luciferase reporter activity.
Assay Protocol Summary: For screening, 600 cells in 4 uL/well were dispensed into white solid 1536-well plates (Grenier) using a solenoid-based dispenser. Following transfer of 23 nL compound or DMSO vehicle by a pin tool, the plates were incubated 1 hr at ambient temperature, and 1 uL/well copper sulfate (700 uM final concentration) was added. The plates were centrifuged 15 s at 1000 RPM and incubated 20 hr at ambient temperature. After addition of 1.5 uL Photinus luciferase detection reagent, the plates were incubated 10 min at ambient temperature and then read by an ViewLux (Perkin Elmer) to detect luminescence. Keywords: NIH Roadmap, MLPCN, MLI, MLSMR, qHTS, NCGC, qHTS, nuclear hormone receptor, retinoic acid-related orphan receptor, ROR gamma
Potency means the concentration at half of the fitted maximal effect.

| Compound | Potency | activity change, negative = inhibition |
| --- | --- | --- |
| Cc1ccc(Oc2nc(-c3ccccn3)nc3ccccc23)cc1 | 0.251 µM (active) | – |
| COc1ccc(C(=O)NC2CC2)cc1OC1CCN(C/C=C/c2ccccc2)CC1 | inactive | – |
| O=S(=O)(Nc1ccccc1Cl)c1cccc2nsnc12 | inactive | – |
| Cc1cc(S(=O)(=O)Nc2ccc(C(=O)NCC(c3ccco3)N3CCCC3)cc2)ccc1F (configuration not stated) | inactive | – |
| O=C(NC(Cc1ccccc1)C(=O)O)/C(=C\c1ccccc1)NC(=O)c1ccco1 (configuration not stated) | inactive | – |
| COc1ccc(OC)c(NC(=O)c2ccc3c(c2)C(=O)N(c2ccc(OC(C)=O)cc2)C3=O)c1 | inactive | – |
| COc1ccccc1C(=O)N/C(=C/c1ccc2c(c1)OCO2)C(=O)Nc1cccc(C(=O)O)c1 | inactive | – |
| Cc1ccc(OCC(=O)Nc2ccc(N3CCN(C(=O)c4ccco4)CC3)cc2)c(C)c1 | inactive | – |
| Cc1cc(N2CCN(C)CC2)nc2ccc(NC(=S)N3CCOCC3)cc12 | inactive | – |
| O=c1c2ccccc2ncn1/N=C/c1ccccc1 | 10 µM (active) | – |
| CC(C)NC(=S)NN=C1CCCCCCCCCCC1 | 0.447 µM (active) | – |
| CC1(C)C(c2cccs2)=[N+]([O-])C2(CCCCC2=O)N1O (configuration not stated) | inactive | – |
| O=C(Cc1cccs1)N/N=C/c1ccc(OCc2ccccc2)cc1 | inactive | – |
| CCC(=O)Nc1ccc(C(=O)Nc2ccc3c(c2)C(=O)N(CC2CCCO2)C3=O)cc1 (configuration not stated) | inactive | – |
| COc1cc2c(cc1OC)C(C)N(S(=O)(=O)c1cnc(Cl)c(Cl)c1)CC2 (configuration not stated) | inactive | – |
| Cc1ccc(OCc2cc(C(=O)N(C)CCc3ccccc3)no2)cc1C | inactive | – |
| O=C(Nc1cccc(Cl)c1Cl)c1ccccc1NC(=O)C1CC=CCC1C(=O)O (configuration not stated) | inactive | – |
| COc1cccc(NC(=S)N(CCc2c(C)[nH]c3ccccc23)Cc2ccco2)c1 | 11.2 µM (active) | – |
| Cc1ccc2nc(SCC(=O)NC3CCCC3)[nH]c2c1 | inactive | – |
| CCCCC(CCC(=O)Nc1ccc(C(=O)OCC)cc1)C(=O)O (configuration not stated) | inactive | – |
| COC(=O)c1ccc(C(=O)Nc2cc(Cl)ccc2Cl)cc1NC(=O)c1ccccc1C | 11.2 µM (active) | – |
| CC(C)Oc1ccc(CCc2nnc(SCC(=O)O)n2-c2ccccc2)cc1 | inactive | – |
| Cc1csc(NC(=S)Nc2cccc(Cl)c2)n1 | 0.708 µM (active) | – |

| Compound | Potency | activity change, negative = inhibition |
| --- | --- | --- |
| CC1CC(C)CN(CCOc2cccc3ccccc23)C1 (configuration not stated) | inactive | – |
| C=C1CCN(C(CC(C)C)C(=O)N2CCOCC2)S(=O)(=O)c2ccccc21 (configuration not stated) | inactive | – |
| CCCNC(=O)c1cnc(-c2ccccc2)nc1-c1ccccc1 | inactive | – |
| CCc1ccc(N(C(=O)c2csnn2)C(C(=O)NC2CCCCC2)c2cccnc2)cc1 (configuration not stated) | inactive | – |
| COc1cccc(C(=O)Nc2nnc(S(=O)(=O)N(C)c3ccccc3)s2)c1 | inactive | – |
| COc1ccc(C(=O)Nc2ccc(N3CCC(C)CC3)cc2)cc1Br | inactive | – |
| O=C(c1cccc([N+](=O)[O-])c1)N1CCN(Cc2ccccc2)CC1 | inactive | – |
| COC(=O)c1ccc(/C=N/NC(=O)C(=O)N2CCCCCC2)cc1 | inactive | – |
| Cc1cc(/C=C2\SC(=O)N(C)C2=O)c(C)n1-c1cccc(C(=O)O)c1 | inactive | – |
| CCOc1ccc(NC(=S)N2CCCCCC2)cc1 | 7.08 µM (active) | – |
| CN(CC(=O)Nc1ccccc1F)CC(=O)Nc1ccccc1Br | inactive | – |
| Cc1ccc(O)c(/C=N/NC(=O)COc2ccc3c(C)cc(=O)oc3c2)c1 | 2.51 µM (active) | – |
| Cc1ccc(S(=O)(=O)N2CCN(C(=O)N3CCOCC3)CC2)c(C)c1 | inactive | – |
| COc1ccc(Cn2c(=S)[nH]c3cc(C(=O)N4CCCCC4)ccc3c2=O)cc1 | 8.91 µM (active) | – |
| COc1cc(CCC(=O)N2CCN(c3ccccc3Cl)CC2)cc(OC)c1OC | inactive | – |
| CCn1c(=S)sc2c(=O)n(CC(=O)Nc3cccc(Br)c3)c(C)nc21 | inactive | – |
| Cc1cccc(OCc2ccc(C(=O)Nc3ccc(F)cc3)cc2)c1 | inactive | – |
| O=C1CCC(C(=O)N2CCN(c3ccccc3Cl)CC2)CN1CC1CCCCC1 (configuration not stated) | inactive | – |
| O=C(O)CCn1c(O)c(C=C2N=c3ccccc3=N2)sc1=S | 0.794 µM (active) | – |
| C=CCNC(=O)CSc1nc2scc(-c3ccco3)c2c(=O)n1CC=C | inactive | – |
| Cc1ccc(CNC(=O)c2c(-c3ccccc3)noc2C)cc1 | inactive | – |
| O=C1CCN(Cc2ccccc2)CCN1[C@H](CSc1ccccc1)c1ccccc1 | inactive | – |
| Clc1cccc(N=C2NN=C(c3ccc4c(c3)OCCO4)CS2)c1 | inactive | – |

| Compound | Potency | activity change, negative = inhibition |
| --- | --- | --- |
| Cc1cc(C)cc(N(CCC#N)C(=O)CN2C(=O)NC3(CCCC3)C2=O)c1 | inactive | – |
| CCC(Cc1ccccc1)NS(=O)(=O)c1ccc2c(c1)NC(=O)CS2 (configuration not stated) | inactive | – |
| COc1ccc2c3c(c(=O)oc2c1)C1O[C@](CCCCN2C(=O)c4ccccc4C2=O)(Cc2c1ccc1ccccc21)O3 | – | -28.3% [at 10 µM] (inactive) |
| Cc1ccc(-c2cc(C(=O)NN)n[nH]2)o1 | inactive | – |
| COc1ccc(NC(=O)C/C(C)=N/NC(=O)c2cnccn2)cc1Cl | inactive | – |
| Cn1c(SCC(=O)N2CCCC2)nnc1-c1ccc2c(c1)OCO2 | inactive | – |
| CCCCNC(=S)NNC(=O)c1cc(C)on1 | 10 µM (active) | – |
| CC1CCN(Cc2nc(-c3ccc(Cl)cc3)no2)CC1 | inactive | – |
| Cc1nc2nc(C)c(NS(=O)(=O)c3ccc(C(C)(C)C)cc3)c(=O)n2[nH]1 | inactive | – |
| CCCCN1CCNC1=S | 12.6 µM (active) | – |
| Cc1c(C(=O)NC(C)C2CC3CCC2C3)cccc1[N+](=O)[O-] (configuration not stated) | inactive | – |
| C=CCSc1nnc(N2C(=O)C(O)=C(C(=O)c3ccco3)C2c2ccc(F)cc2)s1 (configuration not stated) | inactive | – |
| CC(=O)c1ccc(N2Cc3ccccc3C2)cc1 | inactive | – |
| CCOC(=O)c1ccc2[nH]c3c(c2c1)CCCC3NC=O (configuration not stated) | inactive | – |
| COc1cccc(C(=O)OCc2cc(=O)oc3c(C)c(C)ccc23)c1OC | inactive | – |
| COc1ccccc1NC(=O)CN(c1ccccc1OC)S(=O)(=O)c1ccccc1 | inactive | – |
| COc1ccccc1OCCNCC(O)COc1cccc2[nH]c3ccccc3c12 (configuration not stated) | inactive and 1 µM (active) | – |
| COC(=O)c1cc(OC)c(OC)cc1NC(=O)CSc1ccc(C)cc1 | inactive | – |
| CCOC(=O)N1CCN(Cc2nnc(-c3ccccc3Cl)o2)CC1 | inactive | – |
| O=C(NC(=S)Nc1ccccc1N1CCCCC1)c1ccc(F)cc1 | 3.98 µM (active) | – |
| CCOC(=O)C1CCN(S(=O)(=O)c2ccc3c(c2)N(C(C)=O)CCO3)CC1 | inactive | – |
